Measured values reported in PubChem BioAssay (NCI).
Compounds without any hit were thinned out: in the full panel of roughly 83,000, 20% have a hit.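 The test compound was applied at a single concentration to cells in 96-well plates for 48 hours, and percent growth was recorded.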 Calls of active or inactive are those of the source. How the source made its calls: active means growth percent below 10; inactive means the rest.

Test system: EKVX NSCLC
Test: NCI-60 one-dose screen, 48 h (100 = growth as untreated, 0 = no growth, -100 = all killed)
Details: 10 µM

SMILES | growth
CCN(CC)CCNc1ccc(CO)c2oc3cc(Cl)ccc3c(=O)c12 | 88.7% (inactive)
O=C(O)C(SC(C(=O)O)c1ccccc1)c1ccccc1 (stereo unspecified) | 104% (inactive)
COc1ccc(-c2nc3ccccn3c2-c2nnc(-c3cc(OC)c(OC)c(OC)c3)o2)cc1 | 71% (inactive)
N#Cc1c(C#N)c(SSc2c(C#N)c(C#N)c(N)n2-c2ccccc2)n(-c2ccccc2)c1N | 107% (inactive)
Cc1ccc(-c2nc(/C=C3/C(=O)N(C)c4ccc(F)cc43)c3ccccn23)cc1 | 98.1% (inactive)
CCN(CC)CCSCCCNc1c2ccc(Cl)cc2nc2ccc(OC)cc12 | -20.2% (active)
CN1CC[C@@H](c2c(O)cc(O)c3c(=O)cc(-c4ccccc4Cl)oc23)[C@@H](O)C1 | 9.74% (active)
NC1=NC(=O)C(c2ccccc2)(c2ccccc2)S1 | 107% (inactive)
CCc1ccc2c(c1)N(CCO)C1=C(C(=O)OC1)C2c1ccccc1 (stereo unspecified) | 104% (inactive)
Cc1cccc2c(NCCN(C)C)c3cccc(C(=O)NCCN(C)C)c3nc12 | 19.4% (inactive)
CCCN(CCC)CCC(O)c1cc2c(c3ccccc13)CCCC2 (stereo unspecified) | 87.9% (inactive)
COc1ccc2c(c1)/C(=C\c1c[nH]c3ccc(OC)cc13)C(=O)N2 | 47.8% (inactive)
Nc1ccn(C2CC(O)C(CO)O2)c(=O)n1 (stereo unspecified) | 102% (inactive)
COc1cccc(C2C3=C(COC3=O)N(CCO)c3cc(OC)ccc32)c1 (stereo unspecified) | 40.5% (inactive)
C=C(C(=O)c1ccccc1)C(NC(C)(C)C)c1ccccc1 (stereo unspecified) | 52.3% (inactive)
CCCC1(CC(=O)O)OCCc2c1[nH]c1ccccc21 (stereo unspecified) | 120% (inactive)
